The values below come from PubChem BioAssay AID651636 (Sanford-Burnham Center for Chemical Genomics, 2012).

Structures are written as SMILES. In all, about 360,000 compounds went through this assay and about 3,000 (0.83%) were called active. Only a selection was taken, and actives are over-represented in it overall. A number with no mark means an inactive call. Rule as the data show it: active = inhibition above about 38%; inactive = the rest.

The target of this test is G-protein coupled receptor 183 (Homo sapiens) (UniProt P32249). The experiment in a line: blockers of oxysterol-driven EBI2 arrestin signaling – cell-based, luminescence, 7a,25-OHC stimulation, uHTS, primary screen (AID 651636).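 Also: enzyme fragment complementation signal reports receptor beta-arrestin coupling in cells; 0% = agonist plus DMSO wells and 100% = wells without agonist.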 The settings on record: EBI2 beta-arrestin recruitment, 7a,25-OHC stimulated, at 5 µM, stronger effect = higher value.
Sequence of G-protein coupled receptor 183 (Homo sapiens) (P32249 whole entry, looked up, the tested form may be a part): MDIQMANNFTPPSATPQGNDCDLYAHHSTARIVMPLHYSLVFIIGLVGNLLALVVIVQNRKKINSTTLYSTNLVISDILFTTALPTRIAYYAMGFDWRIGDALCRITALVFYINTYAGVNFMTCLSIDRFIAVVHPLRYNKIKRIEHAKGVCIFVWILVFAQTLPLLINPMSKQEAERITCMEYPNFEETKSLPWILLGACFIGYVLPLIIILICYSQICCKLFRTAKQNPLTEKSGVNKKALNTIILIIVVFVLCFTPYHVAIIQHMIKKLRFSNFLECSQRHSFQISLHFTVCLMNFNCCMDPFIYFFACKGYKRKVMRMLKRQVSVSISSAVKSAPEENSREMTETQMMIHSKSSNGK
For the compound `CCOC(=O)c1cccc(NC(=O)CN(c2ccc(C)cc2)S(=O)(=O)c2c(C)noc2C)c1`, the inhibition (in general, the relative decrease from the control value, in per cent) was 15.3%.
As to `O=C(Nc1ccc2c(c1)CCC2)c1ccc(Br)s1`, the inhibition was -9.47%.
Next, `Cc1cccn2c(=O)nc(SCC(=O)NCc3ccccc3Cl)nc12`: -6.29%; `CC1CCN(S(=O)(=O)c2ccc3[nH]c(=O)ccc3c2)CC1`: -4.98%.
Next, `CC(=O)/C(=N\Nc1ccc(Cl)cc1Cl)Sc1cccc2cccnc12`: 63.7% (active); `COc1cccc(NC(=O)CC2C(=O)NCCN2C(=S)Nc2ccc(F)cc2)c1` (stereo unspecified): 9.02%.
The same measure for `CCOC(=O)[C@]12CCCC=C1N(CCC1=CCCCC1)C(=O)[C@H](CC(=O)N1CCN(C(=O)c3ccco3)CC1)C2`: -0.759%.
Regarding `Cc1ccc(OCC(=O)N2CCN(C(=O)c3cccnc3)CC2)cc1`, the inhibition is 50.4% (active).
Regarding `COc1cccc(NC(=O)Cn2cnc3sc(C)c(S(=O)(=O)N4CCN(C)CC4)c3c2=O)c1`, the inhibition is -9.02%.
In the case of `COc1ccc(-c2cc(NC=O)c3ncc(-c4cccc(C(=O)N(C)C)c4)n3c2)c(OC)c1`, the inhibition was 52% (active).
Next, `CN(C)C(=S)N=c1ssc(=S)n1Cc1ccco1`: -5.43%.
The same measure for `COc1ccc(CCNC(=O)CCn2c(=O)c3ccccc3n(CC(=O)NCC3CCCO3)c2=O)cc1OC` (stereo unspecified): -15.5%; for `CCN(CC)c1ccc(S(=O)(=O)N2CCCCC2)cc1NC(=O)C1=COCCO1`: 1.67%.
Next, `CCN1CCN(C(=O)CCN2C(=O)c3ccccc3C2=O)CC1`: 5.39%; `CCNC(=S)N1CCN(S(=O)(=O)c2ccc(Cl)s2)CC1`: -5.4%.
For `CC(=O)c1ccc(NC(=O)CCc2nnc3ccc(NCc4ccco4)nn23)cc1`, the inhibition was -2.75%.
Take `N#CCCCn1c(O)c(N=NC(=O)C(O)c2ccccc2)c2ccccc21` (stereo unspecified): the inhibition is 10.8%.
The same measure for `Cc1c(CN2CCCC(C(=O)c3cccc(Cl)c3)C2)c(=O)n(-c2ccccc2)n1C` (stereo unspecified): 5.82%; for `COc1ccc(N(CCC(=O)NCCc2ccccc2)S(=O)(=O)c2ccc(C)cc2C)cc1`: 9.4%.
The same measure for `ONC(=Nc1ccc(Cl)cc1)c1ccccc1Cl`: -0.13%; for `COc1ccc(/C=C/C(=O)c2ccc(OC)cc2O)cc1`: 73.8% (active); for `COc1cccc(N(CC(=O)NC2CCCC2)C(=O)Cn2nnc(-c3ccc(C)cc3)n2)c1`: 7.66%.
Next, `Cc1ccc(NC(=O)C(C)Sc2nnc(C3CC3)n2C2CC2)cc1S(=O)(=O)N1CCOCC1` (stereo unspecified): 6.91%; `O=[N+]([O-])c1c(NCCO)cc(Sc2nc3ccccc3s2)c2nonc12`: 51.4% (active).
With `CCOc1ccc(CCN2C(=O)C(=O)N([C@@H](CC(C)C)CN3CCC[C@H]3CN3C(=O)C(=O)NC[C@@H]3Cc3ccccc3)C[C@@H]2CC(C)C)cc1`, the inhibition was -13.2%.
For the compound `COc1ccc(N2CCN(C(=O)c3cccs3)CC2)cc1`, the inhibition was -0.686%.
On to `Cc1cc(C)cc(Oc2nc3c(C)cccn3c(=O)c2/C=C(\C#N)C(=O)NC2CCS(=O)(=O)C2)c1` (stereo unspecified), for which the inhibition was 50.3% (active).
The same measure for `Cc1noc(C)c1-c1ccc(C(=O)NCc2ccncc2)c2occc12`: -22.7%.
Next, `Cc1sc(NC(=O)C2C3CCC(O3)C2C(=O)O)c(C(=O)OC(C)C)c1-c1ccc(Cl)cc1` (stereo unspecified): 2.12%; `COC(=O)[C@]12CCCCC=C1N(Cc1ccc3c(c1)OCO3)C(=O)[C@H](CC(=O)N1CCOCC1)C2`: 6.39%.
Next, `Cc1ccc(SCC(=O)N2CCN(c3ccc(F)cc3)CC2)cc1`: 62.9% (active); `O=c1oc2ccccc2cc1-c1cn(-c2ccccc2)c(=S)[nH]1`: -9.67%; `CC(=O)NCCc1ccc(S(=O)(=O)N(C)C2CCS(=O)(=O)C2)cc1` (stereo unspecified): -2.21%.
Turning to `N/C(=N\OC(=O)CCc1ccccc1)c1ccc(Cl)cc1`, the inhibition was 12.5%.
Consider `O=C1/C(=C\c2ccc([N+](=O)[O-])cc2)CS(=O)(=O)C/C1=C/c1ccc([N+](=O)[O-])cc1`, for which the inhibition was 50.3% (active).
On to `Cc1cccc(NC(=O)c2nc(S(=O)(=O)Cc3ccccc3)ncc2Cl)c1`, for which the inhibition was 66% (active).
Next, `CCOc1ccc(-c2noc(CCC(=O)NC3CCCC3)n2)cc1OC`: 8.53%.
Turning to `COC(=O)c1ccc(COC(=O)c2cnc(Cl)c(Cl)c2)cc1`, the inhibition is 4.66%.
Take `O=C1C(=O)N(c2ccccc2)c2ccccc21`: the inhibition was 4.82%.
The same measure for `O=C(CSc1ccccn1)N1CCN(S(=O)(=O)c2ccc(Cl)cc2)CC1`: 1.72%; for `COc1ccccc1C(=O)Nc1ccc(OCC(=O)N2CCCCC2)cc1`: -5.13%; for `COC(=O)C[C@H]1C=C[C@@H](NS(=O)(=O)c2ccc(C)cc2)[C@@H](CO)O1`: -0.992%.
The same measure for `CC(Oc1ccc(F)cc1)C(=O)N1CCN(c2ncccn2)CC1` (stereo unspecified): -0.409%; for `COc1ccc(OC)c(C(=O)c2coc3ccc(O)c(CN4CCOCC4)c23)c1`: 37% (active).
The same measure for `COc1ccc(OCc2cc(C(=O)N3CCCC3)no2)c2ccccc12`: -12.2%; for `O=C(COc1ccc(Cl)cc1)N1CCN(S(=O)(=O)c2ccc(Cl)cc2)CC1`: 89.2% (active); for `Cc1ccc(S(=O)(=O)NCCNC(C)c2ccc(Br)cc2)cc1` (stereo unspecified): 43.7% (active).
With `CS(=O)(=O)N1CCN(C(=O)CSc2ccccc2)CC1`, the inhibition is 4.92%.
Next, `O=C(NCCNc1ccc([N+](=O)[O-])cc1Cl)c1ccccc1F`: -4.29%.
For `O=C(c1ccc(CS(=O)(=O)c2ccccc2)o1)N1CCN(c2ccccc2)CC1`, the inhibition is -5.95%.
Regarding `Cc1ccc(NS(=O)(=O)c2ccc3c(c2)NC(=O)CO3)cc1`, the inhibition was -3%.
Next, `COc1ccc(Nc2cc(Sc3ccc(OC)cc3)ncn2)cc1`: 55.7% (active); `Cc1ccccc1N1CC(C(=O)Nc2ccc(S(=O)(=O)N3CCCC3)cc2)CC1=O` (stereo unspecified): 7.48%.
Regarding `Cc1nc(C(F)(F)F)ccc1C(=O)N1CCC1(C)C(=O)NS(=O)(=O)c1ccc(F)cc1F` (stereo unspecified), the inhibition is 3.24%.
Consider `CCCCC(=O)N(C)c1c(CC)nc2c(OCc3ccc(S(C)(=O)=O)cc3)cccn12`, for which the inhibition is -7.39%.
The same measure for `O=C(NCCS(=O)(=O)N1CCN(c2ccccc2)CC1)c1cc(=O)c2ccccc2o1`: 5.68%.
